Data published in PubChem BioAssay AID1159580 (chemical genetic matrix, 2015).
The campaign covered roughly 5,500 compounds. About 2,000 (36%) were called active. About 18% were inconclusive and are not listed. Cut-off read from the data, not from the text of the source: active = normalized growth mostly below about 0.91 (no sharp cut-off); inconclusive = no clear call, values can overlap the other calls; inactive = mostly above about 0.92. The list shows a part of the results.

Assay: chemical genetic growth profiling, strain panel (AID 1159580);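 note: tested at 20 µM; growth read once vehicle control cultures reached saturation at 30 °C; 1 = growth at the plate median or of vehicle wells; lower values mean less growth of the strain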
Settings: S. cerevisiae deletion strains, growth OD

Measured: normalized growth

C=CCS(=O)C[C@H](N)C(=O)O (some centres undefined)
inactive: locus YAL021C, strain ccr4, hits give low values 1 | locus YAL026C, strain drs2, hits give low values 1 | locus YAL030W, strain snc1, hits give low values 0.982 | locus YBL061C, strain skt5, hits give low values 1 | locus YBR009C, strain hhf1, hits give low values 1 | locus YBR023C, strain chs3, hits give low values 1 | locus YBR171W, strain sec66, hits give low values 0.982 | locus YBR231C, strain swc5, hits give low values 0.981 | locus YBR279W, strain paf1, hits give low values 0.999 | locus YCL011C, strain gbp2, hits give low values 0.992 | locus YCL016C, strain dcc1, hits give low values 1.02 | locus YCL069W, strain vba3, hits give low values 0.984 | locus YCR088W, strain abp1, hits give low values 0.986 | locus YDL005C, strain med2, hits give low values 1 | locus YDL040C, strain nat1, hits give low values 1.01 | locus YDR001C, strain nth1, hits give low values 1 | locus YDR069C, strain doa4, hits give low values 0.985 | locus YDR137W, strain rgp1, hits give low values 0.97 | locus YDR159W, strain sac3, hits give low values 0.996 | locus YDR195W, strain ref2 0.986 | locus YDR297W, strain sur2, hits give low values 1 | locus YDR334W, strain swr1, hits give low values 1.01 | locus YDR335W, strain msn5, hits give low values 0.991 | locus YDR392W, strain spt3, hits give low values 0.979 | locus YEL003W, strain gim4, hits give low values 1 | locus YEL037C, strain rad23, hits give low values 1.01 | locus YEL061C, strain CIN8 (second series), hits give low values 1.01 | locus YER015W, strain faa2, hits give low values 1 | locus YER016W, strain bim1, hits give low values 0.982 | locus YER111C, strain swi4, hits give low values 1.01 | locus YER155C, strain BEM2 (second series), hits give low values 0.961 | locus YFR010W, strain ubp6, hits give low values 0.998 | locus YGL167C, strain pmr1, hits give low values 0.997 | locus YGL173C, strain kem1, hits give low values 0.999 | locus YGL227W, strain vid30, hits give low values 0.969 | locus YGL240W, strain doc1, hits give low values 0.994 | locus YGL253W, strain hxk2, hits give low values 1 | locus YHR013C, strain ard1, hits give low values 0.981 | locus YHR027C, strain rpn1, hits give low values 0.994 | locus YHR030C, strain SLT2, hits give low values 1.02 | locus YHR079C, strain IRE1, hits give low values 1.01 | locus YHR142W, strain chs7, hits give low values 1.02 | locus YJL092W, strain hpr5, hits give low values 0.999 | locus YJL095W, strain BCK1 (second series), hits give low values 0.998 | locus YJL095W, strain BCK1, hits give low values 1.03 | locus YJL115W, strain asf1, hits give low values 0.992 | locus YJL129C, strain trk1, hits give low values 0.997 | locus YJL154C, strain vps35, hits give low values 0.995 | locus YJL164C, strain tpk1, hits give low values 0.997 | locus YJL166W, strain qcr8, hits give low values 0.991 | locus YJL187C, strain SWE1, hits give low values 0.998 | locus YJR066W, strain TOR1, hits give low values 0.952 | locus YKL160W, strain elf1, hits give low values 1 | locus YKR026C, strain gcn3, hits give low values 0.984 | locus YKR091W, strain srl3, hits give low values 0.986 | locus YLL001W, strain dnm1, hits give low values 1.01 | locus YLL026W, hits give low values 0.994 | locus YLL041C, strain sdh2, hits give low values 0.995 | locus YLR027C, strain aat2, hits give low values 1 | locus YLR113W, strain HOG1, hits give low values 1.02 | locus YLR221C, strain rsa3, hits give low values 1 | locus YLR258W, strain gsy2, hits give low values 0.987 | locus YLR262C, strain YPT6 (second series), hits give low values 0.987 | locus YLR320W, strain mms22, hits give low values 1 | locus YLR342W, strain FKS1, hits give low values 0.996 | locus YLR357W, strain rsc2, hits give low values 0.961 | locus YLR370C, strain arc18, hits give low values 0.995 | locus YLR384C, strain iki3, hits give low values 0.994 | locus YML120C, strain ndi1, hits give low values 0.992 | locus YMR058W, strain fet3, hits give low values 0.998 | locus YMR125W, strain sto1, hits give low values 0.991 | locus YMR129W, hits give low values 0.976 | locus YMR205C, strain PFK2, hits give low values 1.01 | locus YMR231W, strain pep5, hits give low values 0.998 | locus YNL071W, strain lat1, hits give low values 0.988 | locus YNL183C, strain NPR1, hits give low values 0.971 | locus YNL209W, strain ssb2, hits give low values 0.985 | locus YNL248C, strain rpa49, hits give low values 1 | locus YNL322C, strain KRE1 (second series), hits give low values 0.98 | locus YNR049C, strain mso1, hits give low values 0.997 | locus YOR001W, strain rrp6, hits give low values 1.01 | locus YOR070C, strain gyp1, hits give low values 1 | locus YOR080W, strain dia2, hits give low values 1.01 | locus YOR083W, strain WHI5, hits give low values 0.962 | locus YOR106W, strain vam3, hits give low values 1 | locus YOR231W, strain MKK1, hits give low values 1.01 | locus YOR265W, strain rbl2, hits give low values 1.01 | locus YOR270C, strain vph1, hits give low values 1.02 | locus YOR290C, strain snf2, hits give low values 1 | locus YPL051W, strain arl3, hits give low values 0.983 | locus YPL078C, strain atp4, hits give low values 1.02 | locus YPL106C, strain sse1, hits give low values 0.929 | locus YPL240C, strain hsp82, hits give low values 0.983 | locus YPL256C, strain CLN2, hits give low values 1.02
